PubChem BioAssay AID1159580 (chemical genetic matrix, 2015)
Hit rate of the full screen: of about 5,500 compounds, about 2,000 (36%) were called active. Roughly 18% stayed inconclusive and do not appear here. The list shows a part of the results. A number with no mark means an inactive call. Cut-off read from the data, not from the text of the source: active = normalized growth mostly below about 0.91 (no sharp cut-off); inconclusive = no clear call, values can overlap the other calls; inactive = mostly above about 0.92.

Assay: chemical genetic growth profiling, strain panel (AID 1159580);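 note: tested at 20 µM; growth read once vehicle control cultures reached saturation at 30 °C; 1 = growth at the plate median or of vehicle wells; lower values mean less growth of the strain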
Details: growth OD

Q: For `O=C1c2ccccc2C(=O)c2ccccc21`, which normalized growth (S. cerevisiae deletion strains, locus YJR075W, strain HOC1, active compounds read low) is on record?
A: 0.956

Q: What about the normalized growth (S. cerevisiae deletion strains, locus YKL009W, strain mrt4, active compounds read low) of the same compound?
A: 0.933

Q: What about the normalized growth (S. cerevisiae deletion strains, locus YKL068W, active compounds read low) of the same compound?
A: 0.986

Q: What about the normalized growth (S. cerevisiae deletion strains, locus YKL085W, strain MDH1 (second series), active compounds read low) of the same compound?
A: 0.97

Q: And the normalized growth (S. cerevisiae deletion strains, locus YKL085W, strain MDH1, active compounds read low)?
A: 0.97

Q: And the normalized growth (S. cerevisiae deletion strains, locus YKL160W, strain elf1, active compounds read low)?
A: 0.986

Q: What about the normalized growth (S. cerevisiae deletion strains, locus YKL190W, strain CNB1, active compounds read low) of the same compound?
A: 0.98

Q: What about the normalized growth (S. cerevisiae deletion strains, locus YKR001C, strain vps1, active compounds read low) of the same compound?
A: 0.972

Q: And the normalized growth (S. cerevisiae deletion strains, locus YKR026C, strain gcn3, active compounds read low)?
A: 1

Q: What about the normalized growth (S. cerevisiae deletion strains, locus YKR091W, strain srl3, active compounds read low) of the same compound?
A: 1

Q: What about the normalized growth (S. cerevisiae deletion strains, locus YLL001W, strain dnm1, active compounds read low) of the same compound?
A: 1.01

Q: What about the normalized growth (S. cerevisiae deletion strains, locus YLL026W, active compounds read low) of the same compound?
A: 0.993

Q: What about the normalized growth (S. cerevisiae deletion strains, locus YLL041C, strain sdh2, active compounds read low) of the same compound?
A: 0.993

Q: What about the normalized growth (S. cerevisiae deletion strains, locus YLR027C, strain aat2, active compounds read low) of the same compound?
A: 0.999

Q: And the normalized growth (S. cerevisiae deletion strains, locus YLR039C, strain RIC1, active compounds read low)?
A: 0.765

Q: And the normalized growth (S. cerevisiae deletion strains, locus YLR058C, strain SHM2, active compounds read low)?
A: 0.988

Q: What about the normalized growth (S. cerevisiae deletion strains, locus YLR102C, strain apc9, active compounds read low) of the same compound?
A: 0.989

Q: What about the normalized growth (S. cerevisiae deletion strains, locus YLR113W, strain HOG1, active compounds read low) of the same compound?
A: 1.1

Q: What about the normalized growth (S. cerevisiae deletion strains, locus YLR221C, strain rsa3, active compounds read low) of the same compound?
A: 0.969

Q: And the normalized growth (S. cerevisiae deletion strains, locus YLR258W, strain gsy2, active compounds read low)?
A: 0.993

Q: What about the normalized growth (S. cerevisiae deletion strains, locus YLR262C, strain YPT6 (second series), active compounds read low) of the same compound?
A: 0.96

Q: And the normalized growth (S. cerevisiae deletion strains, locus YLR262C, strain YPT6, active compounds read low)?
A: 0.71

Q: And the normalized growth (S. cerevisiae deletion strains, locus YLR268W, strain sec22, active compounds read low)?
A: 0.974

Q: And the normalized growth (S. cerevisiae deletion strains, locus YLR320W, strain mms22, active compounds read low)?
A: 0.903

Q: What about the normalized growth (S. cerevisiae deletion strains, locus YLR330W, strain CHS5, active compounds read low) of the same compound?
A: 0.993

Q: What about the normalized growth (S. cerevisiae deletion strains, locus YLR342W, strain FKS1 (second series), active compounds read low) of the same compound?
A: 0.938

Q: What about the normalized growth (S. cerevisiae deletion strains, locus YLR342W, strain FKS1, active compounds read low) of the same compound?
A: 1.01

Q: What about the normalized growth (S. cerevisiae deletion strains, locus YLR357W, strain rsc2, active compounds read low) of the same compound?
A: 0.976

Q: What about the normalized growth (S. cerevisiae deletion strains, locus YLR370C, strain arc18, active compounds read low) of the same compound?
A: 0.994

Q: What about the normalized growth (S. cerevisiae deletion strains, locus YLR371W, strain rom2, active compounds read low) of the same compound?
A: 0.975

Q: And the normalized growth (S. cerevisiae deletion strains, locus YLR384C, strain iki3, active compounds read low)?
A: 0.994

Q: And the normalized growth (S. cerevisiae deletion strains, locus YLR418C, strain cdc73, active compounds read low)?
A: 1.01

Q: What about the normalized growth (S. cerevisiae deletion strains, locus YML016C, strain PPZ1, active compounds read low) of the same compound?
A: 0.992

Q: What about the normalized growth (S. cerevisiae deletion strains, locus YML032C, strain rad52, active compounds read low) of the same compound?
A: 0.976

Q: What about the normalized growth (S. cerevisiae deletion strains, locus YML120C, strain ndi1, active compounds read low) of the same compound?
A: 1.01

Q: And the normalized growth (S. cerevisiae deletion strains, locus YML124C, strain tub3, active compounds read low)?
A: 0.989

Q: And the normalized growth (S. cerevisiae deletion strains, locus YMR058W, strain fet3, active compounds read low)?
A: 0.948

Q: What about the normalized growth (S. cerevisiae deletion strains, locus YMR078C, strain ctf18, active compounds read low) of the same compound?
A: 0.995

Q: What about the normalized growth (S. cerevisiae deletion strains, locus YMR125W, strain sto1, active compounds read low) of the same compound?
A: 1.08

Q: And the normalized growth (S. cerevisiae deletion strains, locus YMR129W, active compounds read low)?
A: 0.996

Q: What about the normalized growth (S. cerevisiae deletion strains, locus YMR205C, strain PFK2, active compounds read low) of the same compound?
A: 1.03

Q: And the normalized growth (S. cerevisiae deletion strains, locus YMR223W, strain ubp8, active compounds read low)?
A: 0.963

Q: What about the normalized growth (S. cerevisiae deletion strains, locus YMR231W, strain pep5, active compounds read low) of the same compound?
A: 0.998

Q: And the normalized growth (S. cerevisiae deletion strains, locus YMR263W, strain SAP30, active compounds read low)?
A: 0.97

Q: And the normalized growth (S. cerevisiae deletion strains, locus YMR307W, strain GAS1, active compounds read low)?
A: 0.804

Q: What about the normalized growth (S. cerevisiae deletion strains, locus YNL067W, strain RPL9B, active compounds read low) of the same compound?
A: 0.964

Q: And the normalized growth (S. cerevisiae deletion strains, locus YNL071W, strain lat1, active compounds read low)?
A: 0.955

Q: What about the normalized growth (S. cerevisiae deletion strains, locus YNL128W, strain TEP1, active compounds read low) of the same compound?
A: 0.946

Q: What about the normalized growth (S. cerevisiae deletion strains, locus YNL153C, strain GIM3, active compounds read low) of the same compound?
A: 1

Q: And the normalized growth (S. cerevisiae deletion strains, locus YNL183C, strain NPR1, active compounds read low)?
A: 0.961

Q: And the normalized growth (S. cerevisiae deletion strains, locus YNL209W, strain ssb2, active compounds read low)?
A: 0.978

Q: What about the normalized growth (S. cerevisiae deletion strains, locus YNL233W, strain BNI4, active compounds read low) of the same compound?
A: 0.995

Q: And the normalized growth (S. cerevisiae deletion strains, locus YNL248C, strain rpa49, active compounds read low)?
A: 0.837 (active)

Q: What about the normalized growth (S. cerevisiae deletion strains, locus YNL250W, strain rad50, active compounds read low) of the same compound?
A: 0.974

Q: And the normalized growth (S. cerevisiae deletion strains, locus YNL271C, strain bni1, active compounds read low)?
A: 0.978

Q: And the normalized growth (S. cerevisiae deletion strains, locus YNL298W, strain CLA4, active compounds read low)?
A: 0.975

Q: And the normalized growth (S. cerevisiae deletion strains, locus YNL307C, strain MCK1, active compounds read low)?
A: 0.971

Q: And the normalized growth (S. cerevisiae deletion strains, locus YNL322C, strain KRE1 (second series), active compounds read low)?
A: 1.03

Q: What about the normalized growth (S. cerevisiae deletion strains, locus YNL322C, strain KRE1, active compounds read low) of the same compound?
A: 0.987

Q: What about the normalized growth (S. cerevisiae deletion strains, locus YNR049C, strain mso1, active compounds read low) of the same compound?
A: 0.995

Q: And the normalized growth (S. cerevisiae deletion strains, locus YNR052C, strain pop2, active compounds read low)?
A: 0.99

Q: And the normalized growth (S. cerevisiae deletion strains, locus YOL006C, strain TOP1, active compounds read low)?
A: 0.97

Q: And the normalized growth (S. cerevisiae deletion strains, locus YOL012C, strain htz1)?
A: 0.796

Q: What about the normalized growth (S. cerevisiae deletion strains, locus YOL147C, strain pex11, active compounds read low) of the same compound?
A: 1.01

Q: What about the normalized growth (S. cerevisiae deletion strains, locus YOR001W, strain rrp6, active compounds read low) of the same compound?
A: 0.991

Q: What about the normalized growth (S. cerevisiae deletion strains, locus YOR061W, strain CKA2, active compounds read low) of the same compound?
A: 0.988

Q: What about the normalized growth (S. cerevisiae deletion strains, locus YOR069W, strain VPS5, active compounds read low) of the same compound?
A: 1.01

Q: And the normalized growth (S. cerevisiae deletion strains, locus YOR070C, strain gyp1, active compounds read low)?
A: 0.996

Q: What about the normalized growth (S. cerevisiae deletion strains, locus YOR080W, strain dia2, active compounds read low) of the same compound?
A: 1.01

Q: And the normalized growth (S. cerevisiae deletion strains, locus YOR083W, strain WHI5, active compounds read low)?
A: 0.963

Q: What about the normalized growth (S. cerevisiae deletion strains, locus YOR106W, strain vam3, active compounds read low) of the same compound?
A: 0.945

Q: What about the normalized growth (S. cerevisiae deletion strains, locus YOR136W, strain idh2, active compounds read low) of the same compound?
A: 0.985

Q: What about the normalized growth (S. cerevisiae deletion strains, locus YOR144C, strain elg1, active compounds read low) of the same compound?
A: 0.992

Q: And the normalized growth (S. cerevisiae deletion strains, locus YOR184W, strain ser1, active compounds read low)?
A: 0.942

Q: What about the normalized growth (S. cerevisiae deletion strains, locus YOR231W, strain MKK1, active compounds read low) of the same compound?
A: 1.02

Q: And the normalized growth (S. cerevisiae deletion strains, locus YOR265W, strain rbl2, active compounds read low)?
A: 0.993

Q: And the normalized growth (S. cerevisiae deletion strains, locus YOR270C, strain vph1, active compounds read low)?
A: 0.804

Q: What about the normalized growth (S. cerevisiae deletion strains, locus YOR290C, strain snf2, active compounds read low) of the same compound?
A: 0.973

Q: And the normalized growth (S. cerevisiae deletion strains, locus YOR316C, strain cot1, active compounds read low)?
A: 0.996

Q: What about the normalized growth (S. cerevisiae deletion strains, locus YPL051W, strain arl3, active compounds read low) of the same compound?
A: 0.926

Q: What about the normalized growth (S. cerevisiae deletion strains, locus YPL055C, strain LGE1, active compounds read low) of the same compound?
A: 0.9

Q: What about the normalized growth (S. cerevisiae deletion strains, locus YPL078C, strain atp4, active compounds read low) of the same compound?
A: 0.96

Q: What about the normalized growth (S. cerevisiae deletion strains, locus YPL106C, strain sse1, active compounds read low) of the same compound?
A: 0.954

Q: And the normalized growth (S. cerevisiae deletion strains, locus YPL240C, strain hsp82, active compounds read low)?
A: 0.995

Q: What about the normalized growth (S. cerevisiae deletion strains, locus YPL241C, strain CIN2, active compounds read low) of the same compound?
A: 0.953

Q: And the normalized growth (S. cerevisiae deletion strains, locus YPL256C, strain CLN2, active compounds read low)?
A: 1.08

Q: And the normalized growth (S. cerevisiae deletion strains, locus YPR119W, strain clb2, active compounds read low)?
A: 0.996

Q: And the normalized growth (S. cerevisiae deletion strains, locus YPR141C, strain kar3, active compounds read low)?
A: 0.99

Q: What about the normalized growth (S. cerevisiae deletion strains, locus YPR163C, strain tif3, active compounds read low) of the same compound?
A: 0.996

Q: What about the normalized growth (S. cerevisiae deletion strains, locus YPR167C, strain met16, active compounds read low) of the same compound?
A: 1

Q: And the normalized growth (S. cerevisiae deletion strains, strain wtn01, active compounds read low)?
A: 0.988

Q: What about the normalized growth (S. cerevisiae strains, strain wild type, active compounds read low) of the same compound?
A: 0.995
